Results on 20 compounds are retold here after PubChem BioAssay (NCI).

Compounds without any hit were thinned out: in the full panel of roughly 79,000, 15% have a hit. Unmarked numbers belong to inactive results. Activity calls are given as the source filed them. No stated cut-off is given here; in the data, active means growth inhibition above about 70%; inactive means the rest.

Experiment [1] can be described thus: NCI Yeast Anticancer Drug Screen. Data for the rad50 strain (AID 155).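 Further: 0% = growth of vehicle-only cultures of the same strain.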 Conditions: S. cerevisiae rad50 strain growth inhibition; at 50.0 µM; stronger effect = higher value. A digest of the protocol: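 Growth of the mutant yeast was measured after compound exposure and referenced to vehicle-treated cultures.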
Experiment [2] is described as follows: NCI Yeast Anticancer Drug Screen. Data for the mec2-1 strain (AID 157). As to conditions: S. cerevisiae mec2-1 strain, at 50.0 µM, stronger effect = higher value. A digest of the protocol:
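Growth inhibition is read against vehicle-treated controls after compound exposure of the mec2-1 yeast strain, which is defective in DNA damage repair or cell cycle control.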

Experiment [3] can be described thus: NCI Yeast Anticancer Drug Screen. Data for the sgs1 mgt1 strain (AID 161).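 Further: 0% = growth of cultures given vehicle only.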 As to conditions: S. cerevisiae sgs1 mgt1 strain, at 50.0 µM, stronger effect = higher value. A digest of the protocol: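 Compounds are added to genetically altered yeast, and growth is compared with cultures given vehicle alone to give percent inhibition.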
Experiment [4] is described as follows: NCI Yeast Anticancer Drug Screen. Data for the cln2 rad14 strain (AID 165).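 Further: 0% = growth equal to vehicle treated cultures.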 Conditions: S. cerevisiae cln2 rad14 strain, at 50.0 µM, stronger effect = higher value. A digest of the protocol: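 Growth inhibition, relative to vehicle-treated controls, is the read-out. The test organism is a yeast strain with defined genetic alterations, cln2 rad14.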
Experiment [5] is described as follows: NCI Yeast Anticancer Drug Screen. Data for the bub3 strain (AID 167). Conditions: S. cerevisiae bub3 mutant strain, at 50.0 µM, stronger effect = higher value. Summed up: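 Whole-cell yeast assay. The mutant strain was incubated with compounds, and growth inhibition was determined by comparison with vehicle-treated cells.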
Experiment [6] is described as follows: NCI Yeast Anticancer Drug Screen. Data for the mlh1 rad18 strain (AID 175). As to conditions: S. cerevisiae mlh1 rad18 strain growth inhibition; at 50.0 µM; stronger effect = higher value. A digest of the protocol: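 Cells of a genetically altered yeast strain, deficient in DNA damage repair, were treated with compound. Their growth was then compared with that of vehicle-treated cultures to give inhibition.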

For `CCOC(=O)c1c[nH]c2nc(N)ccc2c1=O`, the growth inhibition in experiment [1] is -3.75%; in experiment [2], -0.2%; in experiment [3] it was 9.9%; in experiment [4], -16.4%; in experiment [5], -0.7%; in experiment [6], -5.4%.

As to `C/C(=C/C(=O)O)CC/C=C(/C)C(=O)O`, the growth inhibition in experiment [1] is -0.15%; in experiment [2], -5.1%; in experiment [3], -1.25%; in experiment [4] it was 21.4%; in experiment [5] it was 22.1%; in experiment [6], 4.9%.

`O=[N+]([O-])c1cc(Cl)cc2c1nc(NCCCO)c1ccccc12`: the growth inhibition was -0.8% in experiment [1]; 7.35% in experiment [2]; -0.3% in experiment [3]; -7.95% in experiment [4]; -7.65% in experiment [5]; 27.9% in experiment [6].

As to `CC(C)C(=O)OC1(Cc2cccc[n+]2C)CCCCC1`, the growth inhibition in experiment [1] was 8.8%; in experiment [2], 9.6%; in experiment [3] it was 22.6%; in experiment [4], 27.4%; in experiment [5] it was 12.9%; in experiment [6], 1.45%.

In the case of `O=C1C(=Cc2ccc([N+](=O)[O-])cc2)C(=O)c2ccccc21`, the growth inhibition in experiment [1] is 28.9%; in experiment [2], 36.6%; in experiment [3], 22.1%; in experiment [4], 24.1%; in experiment [5], 0.15%; in experiment [6] it was 85.5% (active).

In the case of `Cn1c(=O)c2c(nc(Cl)n2Cc2ccc([N+](=O)[O-])cc2)n(C)c1=O`, the growth inhibition is -2.35% in experiment [1]; 20% in experiment [2]; -2.55% in experiment [3]; -39.3% in experiment [4]; 20.1% in experiment [5]; 1% in experiment [6].

Consider `CC(C)CCC[C@@H](C)[C@H]1CC[C@H]2[C@@H]3CC[C@H]4C[C@@H](CCC=C(c5cc(Cl)c(O)c(C(=O)O)c5)c5cc(Cl)c(O)c(C(=O)O)c5)CC[C@]4(C)[C@H]3CC[C@]12C`, for which the growth inhibition in experiment [1] is 15.3%; in experiment [2], 8.35%; in experiment [3], 11.4%; in experiment [4], -4.2%; in experiment [5] it was 24.5%; in experiment [6] it was -1.75%.

For `FC(F)(F)C1(C(F)(F)F)C2CCC3(CC(F)(F)C(F)(F)S3)C1C2` (stereo not given), the growth inhibition was -1.05% in experiment [1]; -27.9% in experiment [2]; -4.25% in experiment [3]; 22.9% in experiment [4]; 7.65% in experiment [5]; 30.6% in experiment [6].

Turning to `Cc1ccccc1/C=C/C(=O)O`, the growth inhibition in experiment [1] was -0.4%; in experiment [2], -9.95%; in experiment [3] it was -0.45%; in experiment [4], -13.6%; in experiment [5], -24.4%; in experiment [6], -12.7%.

As for `[N-]=[N+]=Nc1ccccc1C(=O)NCCNC(=O)c1ccccc1N=[N+]=[N-]`, the growth inhibition in experiment [1] is -7.4%; in experiment [2], -31.9%; in experiment [3], 2.25%; in experiment [4], 6.85%; in experiment [5] it was 2.6%; in experiment [6], 6.75%.

Take `CCOC(=O)CC(=O)Cc1oc2c(C(C)=O)c(O)c(C)c(O)c2c1C`: the growth inhibition is -0.8% in experiment [1]; 7% in experiment [2]; -0.2% in experiment [3]; 6.05% in experiment [4]; 2.85% in experiment [5]; 14.8% in experiment [6].

For the compound `CC(C)(C)N(O)c1ccc(P(=O)(c2ccccc2)c2ccccc2)cc1`, the growth inhibition in experiment [1] is 23.4%; in experiment [2], 15.4%; in experiment [3] it was 12.3%; in experiment [4] it was -4.7%; in experiment [5], -2.35%; in experiment [6], 11.8%.

Regarding `O=NC(C[N+](=O)[O-])c1ccccc1` (stereo not given), the growth inhibition in experiment [1] is 4.6%; in experiment [2], -21.9%; in experiment [3], 2.7%; in experiment [4] it was -40.7%; in experiment [5] it was 6.55%; in experiment [6], -24.4%.

`CN(C)C(=O)OCC1COc2ccccc2O1` (stereo not given): the growth inhibition in experiment [1] was 15%; in experiment [2], -23.6%; in experiment [3], -23.1%; in experiment [4], -70.2%; in experiment [5] it was -11.1%; in experiment [6] it was -12.6%.

Turning to `CC(=O)/C=C\C(=O)NNS(=O)(=O)c1ccc(C)cc1`, the growth inhibition in experiment [1] was 20.6%; in experiment [2], 12.7%; in experiment [3] it was -1.75%; in experiment [4], 9.35%; in experiment [5], 34.1%; in experiment [6] it was 46.7%.

For `COc1ccc2c(c1)C(=O)CC(C(N)=O)C2` (stereo not given), the growth inhibition in experiment [1] is 20.6%; in experiment [2] it was 2.85%; in experiment [3], -29.9%; in experiment [4] it was 3.6%; in experiment [5], -13.7%; in experiment [6] it was -32%.

On to `CC(=O)C1=CCC2c3[nH]c4ccccc4c3CCN2C1` (stereo not given), for which the growth inhibition in experiment [1] is 17.6%; in experiment [2], 4.1%; in experiment [3] it was 20.3%; in experiment [4], 25.7%; in experiment [5] it was 1.5%; in experiment [6], 18.9%.

For the compound `CCCC1(C(=O)O)NC(=O)NC1=O` (stereo not given), the growth inhibition in experiment [1] is -4.7%; in experiment [2], -11.3%; in experiment [3], -14.7%; in experiment [4], -12.6%; in experiment [5] it was -1.1%; in experiment [6], -8.1%.

`CCCCC(Sc1cc(Cl)c(C)cc1S(=O)(=O)Nc1n[nH]c(N)n1)C(=O)OC` (stereo not given): the growth inhibition in experiment [1] was -4.85%; in experiment [2], -12.3%; in experiment [3], 50%; in experiment [4], 7%; in experiment [5], -18.8%; in experiment [6] it was 5.75%.

`O=C(O)COc1ccc2ccccc2c1`: the growth inhibition is -15.4% in experiment [1]; 3.55% in experiment [2]; -22.9% in experiment [3]; -14.8% in experiment [4]; 4.15% in experiment [5]; 2.1% in experiment [6].
